The results in this text go back to paper PMC6919601, “Identification of Plasmodium dipeptidyl aminopeptidase allosteric inhibitors by high throughput screening” (PLoS ONE, 2019).

The campaign covered roughly 110,000 compounds. About 230 (0.21%) showed an effect of 50% or more. Only a selection was taken, and strong results are over-represented in it overall.
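Note: 30 min substrate incubation versus DMSO and 10 µM JCP410 controls.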

For this test, the target named is DPAP1 (Plasmodium falciparum, UniProt Q8IIJ9). Nature of the test: primary screen, percent inhibition; read by cleavage of a fluorogenic dipeptide substrate; higher = more effect of the substance. More on the design: species or system P. falciparum D10 trophozoite lysates; single well.
Chain of DPAP1 (Q8IIJ9 whole entry, looked up): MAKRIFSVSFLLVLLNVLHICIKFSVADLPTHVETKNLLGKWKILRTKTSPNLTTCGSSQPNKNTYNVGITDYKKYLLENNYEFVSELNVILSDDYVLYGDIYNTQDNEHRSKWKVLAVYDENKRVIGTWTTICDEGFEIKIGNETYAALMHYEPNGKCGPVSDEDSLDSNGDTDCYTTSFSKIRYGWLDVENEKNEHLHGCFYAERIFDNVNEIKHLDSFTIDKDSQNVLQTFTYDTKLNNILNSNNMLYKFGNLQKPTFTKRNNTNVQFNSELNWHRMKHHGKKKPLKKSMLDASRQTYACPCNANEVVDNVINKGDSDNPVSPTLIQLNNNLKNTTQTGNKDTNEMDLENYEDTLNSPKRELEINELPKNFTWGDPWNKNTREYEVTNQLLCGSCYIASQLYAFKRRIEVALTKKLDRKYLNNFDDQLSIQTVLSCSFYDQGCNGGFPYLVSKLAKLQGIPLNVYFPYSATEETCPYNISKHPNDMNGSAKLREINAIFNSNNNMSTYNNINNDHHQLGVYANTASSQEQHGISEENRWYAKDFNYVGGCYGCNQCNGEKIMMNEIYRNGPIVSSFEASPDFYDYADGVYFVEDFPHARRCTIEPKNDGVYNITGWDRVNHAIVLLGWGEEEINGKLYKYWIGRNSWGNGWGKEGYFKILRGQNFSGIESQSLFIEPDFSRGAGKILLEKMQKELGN
As to `CC(=O)Nc1ccc(NC(=O)CN(c2cccc(F)c2)S(C)(=O)=O)cc1`, the “% Inhibition @ 10 uM” value was found to be 8.06%. With `CC1=C(C(=O)OC2CCCC2)C(c2ccsc2)C2=C(O)CC(c3cccs3)CC2=N1` (centres unmarked) the figure was 0.146%; with `Cc1c(C(=O)Nc2nc3c(s2)CCCC3)oc2ccccc12`, -2.85%.

Turning to `CCOc1ccc(C(=O)NCC2CCN(C(=O)c3ccc(OCC)cc3)CC2)cc1`, the “% Inhibition @ 10 uM” value is reported as 5%. As to `COC(=O)/C(C#N)=C/c1ccc(C)o1`, the “% Inhibition @ 10 uM” value was -0.256%. On to `CCC1(C)Cc2c(sc3nc(SC)nc(O)c23)CO1` (centres unmarked), for which the “% Inhibition @ 10 uM” value was 8.9%.

In the case of `COc1ccc(C(=O)CCNCCC(=O)O)cc1`, the “% Inhibition @ 10 uM” value was found to be 30.1%. Regarding `CCc1c(C)sc(NC(=O)COc2ccc(F)cc2)c1C#N`, the “% Inhibition @ 10 uM” value is reported as 0.777%. With `O=C(/C=C/c1ccco1)c1ccc(F)cc1` the figure was 14.1%. With `CCOc1cccc(-n2cc(-c3ccccc3)nc2S)c1` the figure was 42.6%; with `CC(C)CCNC(=O)c1noc2c1COc1ccccc1-2`, 88.5%; with `Cn1c(SCC(=O)NCCc2ccccc2)nc2c1c(=O)n(Cc1ccccc1Cl)c(=O)n2C`, 3.81%. With `Nc1c(C(=O)Nc2nccs2)sc2nc(-c3cccs3)cc(C(F)(F)F)c12` the figure was 76.8%; with `CC1CCN(S(=O)(=O)c2ccc(NC(=O)c3ccc(-c4ccccc4)cc3)cc2)CC1`, 2.13%.

For `O=C(NC1CCCC1)N(Cc1ccc2c(c1)OCO2)C1CCN(Cc2ccccc2)CC1`, the “% Inhibition @ 10 uM” value is recorded as -1.41%. For `COc1ccc2nc3sc(C(=O)NCCC(C)C)cc3cc2c1`, the “% Inhibition @ 10 uM” value is -5.98%. With `Cn1c2ccccc2c2cnn(CC(=O)N3CCN(c4ncccn4)CC3)c(=O)c21` the figure was 53.7%. As for `Cc1ccsc1CCN1CSC2=C(C#N)C(c3ccc(Cl)cc3)CC(=O)N2C1` (centres unmarked), the “% Inhibition @ 10 uM” value amounted to 51.6%.

Take `CCOC(=O)/C=C(\C)N1N=C2c3ccc(OC)cc3CCC2C1c1cccc(F)c1` (centres unmarked): the “% Inhibition @ 10 uM” value stood at 73.1%. With `O=[N+]([O-])c1ccc(CSc2ccc(Cl)cc2)cc1` the figure was 2.22%; with `Cc1cc(C)c2oc(C(=O)Nc3nnc(C)s3)cc(=O)c2c1`, -3.24%. Consider `CCn1c(C(=O)N2CCC(C(=O)NCCN(CC(C)C)CC(C)C)CC2)cc2sccc21`, for which the “% Inhibition @ 10 uM” value worked out at -5.19%.

`Cc1nc(NC(=O)COc2ccc(C(C)(C)C)cc2)ccc1Br`: the “% Inhibition @ 10 uM” value was -7.81%. With `CC1=C(C(=O)Nc2ccc(Br)cn2)C(c2ccccc2C)C2=C(O)CCCC2=N1` (centres unmarked) the figure was 2.7%; with `CCc1nnc(NC(=O)c2sc3nc(-c4cccs4)cc(C(F)(F)F)c3c2N)s1`, 0.487%; with `CCC1CCC(NCc2ccncc2)CC1` (centres unmarked), -3.42%. With `COc1ccc(-c2cc(-c3ccccc3)nc3sc(C(N)=O)c(N)c23)cc1` the figure was 76%; with `CC(C)c1ccc(C2C(C#N)=C(N)SC(N)=C2C#N)cc1`, 46.7%; with `COc1ccccc1N1C(=O)CC(N2CCN(C)CC2)C1=O` (centres unmarked), -6.08%.

Consider `O=C(c1ccccc1)c1conc1C(=O)c1ccc(Br)cc1`, for which the “% Inhibition @ 10 uM” value was 4.52%. As to `Cc1ccc(S(=O)(=O)NC(CC(=O)O)c2cccs2)cc1` (centres unmarked), the “% Inhibition @ 10 uM” value is 3.64%. Take `O=C1C(S(=O)c2ccc(Cl)cc2)=C(O)c2cccc3cccc1c23` (centres unmarked): the “% Inhibition @ 10 uM” value stood at 77.5%. With `CCc1nccn1C(=O)c1cnn2c(C(F)F)cc(-c3ccccc3)nc12` the figure was 75.7%. With `CC1CCCCC1NC(=O)c1cnn2c(C(F)(F)F)cc(-c3cccs3)nc12` (centres unmarked) the figure was 4.36%; with `COC(=O)c1cc(O)nc(SCc2cccc(C)c2)n1`, 4.47%; with `COc1cc(/C=C2\N=C(c3cc(OC)c(OC)c(OC)c3)OC2=O)cc(OC)c1OC`, 0.607%. Regarding `Cc1ccc(-c2nnc(SCC(=O)N3CCC(C)CC3)o2)cc1C`, the “% Inhibition @ 10 uM” value is listed as 1.3%. With `N#Cc1c(C(F)(F)F)cc(-c2cccs2)nc1SCC(=O)NC1CC1` the figure was 1.76%; with `COc1cc(C2C(C#N)=C(N)SC(N)=C2C#N)ccc1O`, 28.3%. With `O=C(Cn1ncc2c3ccccc3nc-2c1O)N1CCC(c2ccccc2)C1` (centres unmarked) the figure was 2.36%; with `CCOC(=O)N1CCN(C(=O)Cc2c(C(=O)O)n(C)c3ccccc23)CC1`, 2.84%.

For `CC1(C)CC2=NCC(=O)NC2=C(O)C1`, the “% Inhibition @ 10 uM” value is 59.8%. In the case of `O=C(Cc1nnc(-c2ccc(Br)cc2)o1)NC1CCN(Cc2ccccc2)CC1`, the “% Inhibition @ 10 uM” value came out at 2.28%.

As to `Cc1ccccc1CSCC(=O)NC1CCCC1`, the “% Inhibition @ 10 uM” value is recorded as 2.15%.

In the case of `Cc1ccc(S(=O)(=O)N2CCCN(S(=O)(=O)c3ccc(C)c(C)c3)CC2)cc1C`, the “% Inhibition @ 10 uM” value is given as 22.6%.

Regarding `CCOC(=O)c1cc2c(=O)n3ccccc3nc2n(CCOC)/c1=N\C(=O)C(C)(C)C`, the “% Inhibition @ 10 uM” value is recorded as -2.04%. With `CCn1cc(CNC(=O)c2cc(-c3ccccc3OC)nc3ccccc23)cn1` the figure was -10.2%; with `Cc1ccc(CNS(=O)(=O)c2cn(C)cn2)cc1`, 1.47%; with `CSC1=C(C#N)C2(CCCC2)C(C#N)C(=O)N1` (centres unmarked), -0.239%. With `Cc1[nH]nc(O)c1C(c1c(O)n[nH]c1C)c1c[nH]c2ccccc12` the figure was -6.24%; with `CCc1nc(S)c(C#N)c(C(F)(F)F)c1C`, 74.2%; with `CC(C)Cc1c(C#N)c(N)nc2sc(C#N)c(N)c12`, 5.2%.

In the case of `N=C(NOC(=O)C12CC3CC(CC(C3)C1)C2)c1ccc(Cl)cc1`, the “% Inhibition @ 10 uM” value stood at -0.597%. With `COc1cccc(CN(C(=O)c2cc3ccccc3oc2=O)C2CCS(=O)(=O)C2)c1` (centres unmarked) the figure was 0.366%; with `CC1CC(C)CN(CCCNC(=O)Cn2ncn3nc(-c4cccs4)cc3c2=O)C1` (centres unmarked), 2.27%; with `COc1ccc(C2N=C(NO)c3ccccc3N2)cc1` (centres unmarked), -0.424%. With `CC1(C)CC2=NC(S)=C(C#N)C(c3cccnc3)C2=C(O)C1` (centres unmarked), the “% Inhibition @ 10 uM” value is 67.3%.

Regarding `CNC(=O)/C(C#N)=C/c1c(Oc2cc(C)ccc2C(C)C)nc2ccccn2c1=O`, the “% Inhibition @ 10 uM” value is 17%. On to `Fc1ccc2[nH]c3nc(S)nnc3c2c1`, for which the “% Inhibition @ 10 uM” value was 56%. With `CC(=O)Nc1ccc(Nc2nc(-c3c(C)nc4cc(C)ccn34)cs2)cc1` the figure was 25.6%; with `CN(C)c1ccc(-c2c(C#N)c(S)nc3c2C(=O)CC(C)(C)C3)cc1`, -2.81%; with `Cc1cc(C)c2c(=O)n(CC(=O)NCc3ccc4c(c3)OCO4)sc2n1`, 12%. `CC(C)Cc1c(C#N)c(SCC(N)=O)nc2c1CCCC2`: the “% Inhibition @ 10 uM” value is 9.71%.

Regarding `COc1ccc(N2CCN(C(=O)CN(C)S(=O)(=O)c3ccc(C)cc3)CC2)cc1`, the “% Inhibition @ 10 uM” value is listed as -5.35%. With `COc1ccc(/C=C2\C(=N)N3N=C(S(C)(=O)=O)SC3=NC2=O)cc1` the figure was -5.27%.
